Most compounds without a hit are left out; they make up all but 8% or so of the library.
SW480 rereplic – inducers of DNA re-replication in SW480 colon cancer cells. Potency, µM (series often up to 46.1 µM), for the others: at the highest dose re-replication activation, hits mostly activators. AID 624297. SW480 DNA re-replication, Hoechst DNA content imaging, 48 h. 340,000 compounds, 1.8% hits; further: % of control where 0% means no effect; nearly all actives have a fitted effect of over 55% in size
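First, 250 cells per well were seeded. Next, compound or vehicle (23 nL) was pinned in, plates sat 48 hr at 37 C. Finally Hoechst was added for 40 min before fluorescence scanning.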
KB-V1 MDR tox – kills drug-selected multidrug resistant KB-V1 cells | Potency, µM (highest dose often 46.1 µM), most hits filed as cytotoxic | 400,000 compounds, 3.4% hits | KB-V1 MDR cells viability, CellTiter-Glo, 72 h; further: on the % scale 0 is the no-effect control and ±100 the full control effect; nearly all actives have a fitted effect of over 60% in size
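KB-V1 cells (P-gp-expressing MDR subline of KB-3-1) in phenol-red-free DMEM with 10% FBS were exposed to library compounds over a concentration series for 72 h at 37 degrees C. Viability read by CellTiter-Glo luminescence; concentration-effect curves fitted after normalization.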
HT1080-NT tox – kills 2HG-producing HT-1080-NT fibrosarcoma cells; HT-1080-NT fibrosarcoma viability, CellTiter-Glo ATP luminescence, 48 h; Potency, µM (doses to about 46.1 µM), without a hit: at the highest dose activity, negative = less viability, hits mostly cytotoxic; 360,000 compounds, 1.6% hits;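 further: NT is the 2HG producing partner of a matched IDH1 knockdown line; 0% = DMSO-treated cells and -100% = media-only wells without cells; nearly all actives have a fitted effect of over 55% in size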
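Read-out is CellTiter-Glo luminescence after 10 minutes at room temperature, following 48 hours' compound treatment of HT-1080-NT cells (750 cells/well, RPMI, 5% FBS, 37 degrees C).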
HT1080 IDH1KD tx – HT-1080 IDH1 knockdown cell toxicity (counter line); HT-1080 IDH1 knockdown viability, ATP luminescence, 48 h; Potency, µM (titrated, usually from 46.1 µM), inactives show at the highest dose activity, negative = toxicity, actives largely listed as cytotoxic; 360,000 compounds, 2% hits; AID 686971;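 further: 0% = DMSO wells and -100% = cell-free medium wells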
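IDH1KD HT-1080 cells, 750/well, RPMI + 5% FBS; compound pinned after 2 h settling; 48 h, 37 °C; CellTiter-Glo luminescence; % activity normalised to DMSO and no-cell wells; curves fitted, classed by r2 and efficacy.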
MCF10A rerep – inducers of DNA re-replication in MCF 10A breast cells; Potency, µM (titrated, usually from 46.1 µM), for inactives: at the top dose activity, positive = re-replication, hits mostly activators; AID 624296; 350,000 compounds, 2.9% hits; MCF 10A DNA re-replication, Hoechst nuclear intensity, 48 h; further: % of control where 0% means no effect; nearly all actives have a fitted effect of over 50% in size
KB-3-1 cytotox – kills parental KB-3-1 adenocarcinoma cells. KB-3-1 viability, CellTiter-Glo ATP luminescence, 72 h. Potency, µM (titrated, usually from 46.1 µM), hits mostly cytotoxic. 400,000 compounds, 1.4% hits. AID 1347075; further: on the % scale 0 is the no-effect control and ±100 the full control effect; nearly all actives have a fitted effect of over 60% in size
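KB-3-1 parental drug-naive adenocarcinoma cells in DMEM/10% FBS, incubated 72 h at 37 C with pin-transferred compounds across a concentration series. Viability by CellTiter-Glo luminescence; concentration-response curves fitted after normalization.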
The depositor's hits bear a star; i = inactive; ? = inconclusive; . = no result shown; ! = a repeat was not active; [ ] = dose if it differs, or a comment. The call rests on the fitted dose curve; in most records, active means well fitted curve in the direction sought with a large enough effect; inconclusive means small, poorly fitted or top-dose-only effect, or another doubt; inactive means no such curve, though single readings can be large; an effect the other way counts as inactive or inconclusive. Potency means the concentration at half of the fitted maximal effect.

SMILES	SW480 rereplic	KB-V1 MDR tox	HT1080-NT tox	HT1080 IDH1KD tx	MCF10A rerep	KB-3-1 cytotox
CCOc1ccccc1/C=N/Nc1nc2c(N)ncnc2n1[C@H]1O[C@@H](CO)[C@H](O)[C@@H]1O	8.2µM*	i	1%	-1%	6%	i
Cc1cccc(C)c1OCC(=O)N=Nc1c(O)[nH]c2ccc(Br)cc12	?	?	19%	9%	21µM*	i
CC(=O)Nc1ccc(NC(=O)C2(C)Cc3c(-c4cccc(NC(C)=O)c4)ccnc3O2)cc1 (stereo not drawn)	.	i	26%	3%	.	i
CC(Cc1cccc(C(F)(F)F)c1)NCCOC(=O)c1ccccc1 (stereo not drawn)	-5%	i	11%	3%	-20%	i
Oc1c(N=NC(=S)Nc2ccccc2F)c2ccccc2n1Cc1ccccc1Cl	3%	i	13µM*	-1%	28%	4.1µM*
COc1ccc(NC(=O)c2ccco2)cc1NC(=O)COc1ccc(Cl)c(C)c1	.	i	.	.	.	i
COc1ccc(OC)c(S(=O)(=O)n2cnc3ccccc32)c1	?	23µM*	-6%	-3%	?	?
O=C(CCCN1CCOCC1)c1ccc2c(c1)OCCO2	2%	i	-14%	14%	?	i
COc1ccc2c(c1)c(=O)c(S(=O)(=O)c1ccc(F)cc1)cn2Cc1ccccc1Cl	.	i	.	.	.	i
CCCCCc1c(-c2ccc(Cl)cc2)ncn1CCc1ccccc1OC	.	12µM*	?	16µM*	.	?
CC(=O)Oc1cc2c(cc1Cl)C1(CC(c3ccccc3Cl)O2)CC(C)(C)NC(=S)N1 (stereo not drawn)	-12%[9.22 µM]	?	16µM*	23µM*	?	i
O=C(Cc1ccc(Br)cc1)NO	.	.	-13%	0%	.	.
CCN(Cc1ccc(OC)c(COC)c1)CC1CCCN(CCc2cccc(F)c2)C1 (stereo not drawn)	?	?	?	-18%	3.7µM*	i
CCOC(=O)c1c(-c2ccc(C)cc2)csc1NC(=O)C1CCCO1 (stereo not drawn)	2%	i	17%	3%	13µM*	i
COc1cccc(NC(=O)c2oc3ccccc3c2NC(=O)Cc2cccc(C)c2)c1	.	i	.	.	.	i
CCOC(=O)N1CCN(S(=O)(=O)c2ccc(C(=O)N(CCN(C)C)c3nc4ccc(CC)cc4s3)cc2)CC1	-1%	i	-6%	-7%	6%	i
CCOC(=O)c1nnn(-c2nonc2N)c1-c1ccc(Br)cc1	-3%	i	1%	1%	0.65µM*	i
Cc1cc(C)cc(C(=O)Nc2c(C(=O)Nc3ccccc3F)oc3ccccc23)c1	.	i	.	.	.	i
CCC(Sc1nc(C)cc(C)n1)C(=O)NC1=NN=C(c2ccc(C)cc2)CS1 (stereo not drawn)	?	i	?	?	?	i
Cc1ccc(N=Cc2c(C)[nH]n(-c3ccccc3)c2=O)nc1	?	i	-9%	-15%	0%	i
C(=N\Nc1nc2ccccc2[nH]1)/c1ccccn1	?	i	?	18µM*	-2%	i
O=C1[C@H]2C(c3ccccc3)=NN(c3ccccc3)[C@H]2C(=O)N1c1ccccc1	-79%	i	-7%	-6%	0.65µM*	?
CCOC(=O)Cc1cnc(NC(=O)CSc2nc3ncnc(N)c3[nH]2)s1	?	?	-5%	-7%	0.65µM*	i
CCCCn1c(-c2nonc2N)nc2ccccc21	?	?	-5%	-26%	?	?
CC1CCN(CC(=O)Nc2ccc(S(=O)(=O)N3CCC(C)CC3)cc2)CC1	-6%	?	-13%	-8%	?	?
SMILES	SW480 rereplic	KB-V1 MDR tox	HT1080-NT tox	HT1080 IDH1KD tx	MCF10A rerep	KB-3-1 cytotox
CCc1ccc(NS(=O)(=O)c2ccc3[nH]cc(C(=O)NCCCOC(C)C)c(=O)c3c2)cc1	.	i	.	.	.	i
CCCOc1cccc(C2c3c(oc4ccc(F)cc4c3=O)C(=O)N2c2nc(C)c(C(C)=O)s2)c1 (stereo not drawn)	.	i	.	.	.	i
O=C(NNC(=S)NC(=O)c1ccccc1)c1cccnc1	1%	i	-12%	0%	1%	i
CCc1cc(C(=O)Nc2cc(S(=O)(=O)N(C)C)ccc2C)sc1C	17%	9.2µM*	-7%	-13%	17%	i
O=c1c2ccccc2nc2c3ccccc3c3nncn3n12	0%	7.3µM*	7%	-1%	0%	?
Cc1cc(C)c2nc(C)cc(N/N=C/c3ccc(O)cc3)c2c1	4.1µM*	?	5.2µM*	5.8µM*	15µM*	?
CCN1CCN(CCCNC(=O)c2ccc(/C=C3/Oc4ccccc4N(Cc4cccc(C)c4)C3=O)cc2)CC1	2.6µM*	i	-3%	-2%	1.8µM*	i
CN(C)c1ncc(S(=O)(=O)c2ccccc2)c(-c2ccc(Cl)cc2Cl)n1	-7%	15µM*	4%	-2%	?	i
Cc1cc(S(=O)(=O)Nc2ccc(N(C)C)cc2)c(C)s1	3%	16µM*	-11%	-26%	3%	i
Cc1ccc(NC(=O)Cn2c(O)c(N=NC(N)=O)c3ccccc32)cc1	?	i	-14%	-23%	?	?
Cc1cc(C)c2oc(C(=O)Nc3c(C(=O)c4ccccc4)oc4ccccc34)cc(=O)c2c1	.	i	.	.	.	i
COc1ccc(C(C)NC(=O)CN(c2cc(OC)ccc2OC)S(=O)(=O)c2ccccc2)cc1 (stereo not drawn)	.	i	.	.	.	i
Cc1ccnc(NC(=O)CCCOc2cc(=O)n(C)c3ccccc23)c1	7.3µM*	8.2µM*!	?	?	15µM*	3.7µM*!
Cc1ccc(NC(=O)CN(C)C(=O)Cc2ccc(Cl)c(Cl)c2)cc1	27%	i	-15%	?	6%	i
COc1ccc(O)c(CN2CCN(CCCc3ccccc3)C(CCO)C2)c1 (stereo not drawn)	-6%	i	-9%	0%	0.23µM*	i
O=C(NCc1ccccc1F)C1CCCN(C(=O)N2CCOc3ccccc32)C1 (stereo not drawn)	.	i	.	.	.	i
Cc1cccc(C(=O)NC(=O)Nc2ccc(-c3cc(C(F)(F)F)nn3-c3ccccc3)cc2)c1	.	i	.	.	.	i
COc1ccc(C2SCC(=O)N2CCc2ccc(OC)c(OC)c2)cc1 (stereo not drawn)	10µM*	?	?	18µM*	0.52µM*	?
COC(=O)c1ccc(NC(=O)CSC2=NCCN2)cc1	?	?	?	-24%	15µM*	?
CN(C)c1ccc(-c2cc3ccccc3c(=O)o2)cc1	13µM*	i	9%	6%	15µM*	i
Cc1cc(Br)ccc1NC(=O)COc1cc(=O)n(C)c2ccccc12	.	i	.	.	.	i
